“And” between values parts separate entries of the source, which are not always exact repeats. Equal entries are not always repeated.
The compounds below were run against Solute carrier family 2, facilitated glucose transporter member 1 (Homo sapiens) (UniProt P11166) (assay: ST_JUDE_LEISH: Cytotoxicity at 2uM final concentration against transgenic Leishmania Mexicana promastigotes LmGLUT1 that are glucose transport deficient and complemented with the human glucose transporter GLUT1. Activity is measured by DNA content using SYBR green in vitro).
Sequence of Solute carrier family 2, facilitated glucose transporter member 1 (Homo sapiens) (P11166 whole entry): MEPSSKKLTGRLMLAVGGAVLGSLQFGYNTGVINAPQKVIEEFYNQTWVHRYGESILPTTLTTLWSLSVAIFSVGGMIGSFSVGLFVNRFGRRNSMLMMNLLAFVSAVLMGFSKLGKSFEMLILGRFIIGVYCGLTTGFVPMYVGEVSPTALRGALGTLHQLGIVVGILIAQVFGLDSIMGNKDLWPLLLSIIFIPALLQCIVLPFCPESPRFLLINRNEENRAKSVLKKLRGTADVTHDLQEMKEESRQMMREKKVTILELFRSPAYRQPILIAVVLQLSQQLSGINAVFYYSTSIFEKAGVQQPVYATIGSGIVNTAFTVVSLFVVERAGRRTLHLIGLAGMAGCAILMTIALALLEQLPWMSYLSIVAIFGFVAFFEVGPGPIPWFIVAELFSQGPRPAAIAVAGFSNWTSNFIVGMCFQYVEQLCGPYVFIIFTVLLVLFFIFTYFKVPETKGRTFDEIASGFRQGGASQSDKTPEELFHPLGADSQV
Format: functional
In the case of `O=C(Nc1cccc(CN2CCCN(Cc3ccc(O)cc3)CC2)c1)c1ccc(Br)cc1`, the inhibition is reported as 0.51%. `CN1CCC(Oc2ccc(Nc3nccc(NCC(O)c4ccccc4)n3)cc2Cl)CC1` (stereo not given) showed an inhibition of -2.84%. Compound `CCN(CC)CCCC(C)Nc1c2ccccc2nc2c1ccc1ccccc12` (stereo not given) has an inhibition of 7.99%. In the case of `C[C@H]1CN(Cc2cccc(-c3cc(CNC(=O)c4cccc(CC5CCN(C)CC5)c4)ccc3F)c2)CCN1C`, the inhibition is reported as 0.87%. With `CCc1cn2c3c(cc(C(=O)N[C@@H](Cc4ccccc4)[C@H](O)CNC4CCOCC4)cc13)N(C(C)C)S(=O)(=O)CC2` the inhibition was -1.49%. `CC(C)(C)c1ccc(NC(=O)c2ccc(CN3CCCN(Cc4cccc(Cl)c4)CC3)cc2)cc1` gave an inhibition of 4.39%. With `CO/C(=C\C=C\c1cc2cc(Cl)c(Cl)cc2[nH]1)C(=O)NC1CC2CCCC(C1)N2C` (stereo not given) the inhibition was 1.7%. In the case of `O=C(c1ccc(O)c(-c2cc(Cl)cc(Cl)c2)c1)N1CCCC1`, the inhibition is reported as 1.89%. For `Cc1ccc(S(=O)(=O)NC2CCN(c3ccnc4cc(Cl)ccc34)C2)cc1` (stereo not given), the inhibition was 3.79%. `Cc1ccccc1NC(=S)NC1CCN(CCCCCNC(=O)/C=C/c2ccc(Cl)c(Cl)c2)CC1` was tested, and the inhibition was 5.52%. Work on `N#Cc1cc(C(=O)c2cc(Br)ccc2O)cn(-c2cc(Cl)cc(Cl)c2)c1=O` yielded an inhibition of -3.11%. Compound `CCCCCCCC1CCN(C[C@H](O)c2ccnc3ccc(OC)cc23)CC1` has an inhibition of 2.75%. In the case of `CCn1cnc2c(N3CCCCS3(=O)=O)cc(C(=O)N[C@@H](Cc3ccccc3)[C@H](O)CNC3CCOCC3)cc21`, the inhibition is reported as 3.99%. `O=C(NCCCCN1CCCC2c3ccc(O)cc3CCC21)c1ccc(-c2ccccc2)cc1` (stereo not given) was tested, and the inhibition was 0.24% and 13.2%. With `Cc1ccc(C(=O)Nc2ccc(C)c(OC3CCN(CCC(C)C)C3)c2)cc1` (stereo not given) the inhibition was 8.1%. In the case of `CS(=O)(=O)c1ccccc1CNC(=O)c1cccc(-c2ccc(-c3nc4cc(C(F)(F)F)ccc4[nH]3)cc2)c1`, the inhibition is reported as 2.38%. Work on `COc1ccccc1NC(=O)NC1CCN(CCCCCNC(=O)/C=C/c2ccc(Cl)c(Cl)c2)CC1` yielded an inhibition of 1.87%. Compound `CCCN(c1ccc(O)c(CN2CCCCC2)c1)c1ccc([N+](=O)[O-])cn1` has an inhibition of 1.28%. With `CC(C)C[C@H](NC(=O)c1cc2ccccc2s1)C(=O)N[C@H]1CCN(Cc2ccc(OC[C@@H]3CCCN3C)c(Cl)c2)C1` the inhibition was 10.8%. In the case of `CCCCOc1c(CCNCCCCNCCc2cc(OC)c3ccccc3c2OCCCC)cc(OC)c2ccccc12`, the inhibition is reported as 4.98%. For `CN1CCC(C(=O)Nc2cccc(-c3ccc(-c4nc5ccccc5[nH]4)cc3)c2)CC1`, the inhibition was -0.41%. In the case of `CN(Cc1cccc(C#N)c1)C1CCN(c2cc(NC(=O)c3cccc(F)c3)ccn2)CC1`, the inhibition is reported as 3.81%. For `Clc1ccc(-c2nc(-c3ccncc3)c[nH]2)cc1Cl`, the inhibition was 0.68%. `O=C(Nc1cc(F)c(F)c(-c2cccnc2)c1)N1CCc2cc(Cl)c(Cl)cc21` gave an inhibition of 0.67%. For `CC(=O)Nc1ccc(CN2CCc3ccc(NS(=O)(=O)c4cccc(OCc5ccc(Cl)cc5)c4)cc3CC2)s1`, the inhibition was 2.65%. With `O=C(/C=C/c1ccc(Cl)c(Cl)c1)NCCCCCN1CCC(NC(=S)Nc2ccc(Cl)cc2Cl)CC1` the inhibition was 8.85%. `CC[C@H]1CN2CCc3c([nH]c4ccccc34)[C@@H]2C[C@@H]1CC1c2cc(OC)c(OC)cc2CCN1C` (stereo not given in full) was tested, and the inhibition was 9.81%. `O=C(/C=C/c1ccc(Cl)c(Cl)c1)NCCCCCN1CCN(C(=O)Nc2ccc(Cl)c(C(F)(F)F)c2)CC1` was tested, and the inhibition was 2.17%. Compound `Oc1ccc(Cl)cc1CN1CCC2(CCCN(CC3CCC3)C2)C1` (stereo not given) has an inhibition of -3%. Work on `O=C1CCCN1CCCNCc1ccc(-c2cccc(-c3nc4cc(F)ccc4[nH]3)c2)cc1` yielded an inhibition of -2.56%. Compound `Cc1[nH]c(C)c(-c2ccc(-c3ccc(OC(F)(F)F)cc3)cc2)c(=O)c1Cl` has an inhibition of 4.71%. With `COC(=O)c1ccc(OCC(O)CO)cc1O` (stereo not given) the inhibition was 0.55%. `COc1ccc2nccc(N3CCC(CCNCc4cc5c(cn4)OCCO5)CC3)c2c1` showed an inhibition of 7.15%. Compound `CCC(=O)Nc1cc(=O)[nH]c2nc(-c3ccc(Cl)cc3)nn12` has an inhibition of -1.32%. `CCO[C@H]1CN[C@H](C#Cc2cc3c(Nc4ccc(OCc5cccc(F)c5)c(Cl)c4)ncnc3s2)C1` gave an inhibition of 0.74%. `CN(C)CCOc1ccc(N2CCN(CCCCNC(=O)c3ccc(NC(=O)c4ccc(Cl)cc4)cc3)CC2)cc1` showed an inhibition of 0.54%. `CCOCCCn1c(=N)c(C(=O)NCc2ccc(OC)cc2)cc2c(=O)n3cccc(C)c3nc21` was tested, and the inhibition was 3.85%. Compound `CN(Cc1ccc(-c2ccc(C(F)(F)F)cc2)cc1)C(=O)Cn1c(CCc2cccc(F)c2F)cc(=O)c2ccc(OCCCN3CCCCC3)cc21` has an inhibition of 1.01%. For `CCC(Cc1ccccc1)c1cc(O)c(Cc2ccc(-c3ccccc3)cc2)c(=O)o1` (stereo not given), the inhibition was 2.42%. Work on `Brc1ccc(C=NNc2nc3ccccc3[nH]2)cc1` yielded an inhibition of 6.61%.

Each compound was assayed against Hexose transporter 1 (Plasmodium falciparum) (UniProt O97467) (assay: ST_JUDE_LEISH: Cytotoxicity at 2uM final concentration against transgenic Leishmania Mexicana promastigotes LmPfHT that are glucose transport deficient and complemented with the Plasmodium falciparum hexose transporter. Activity is measured by DNA content using SYBR green in vitro).
Format: functional
In the case of `O=C(Nc1cccc(CN2CCCN(Cc3ccc(O)cc3)CC2)c1)c1ccc(Br)cc1`, the inhibition is reported as 0.85%. `CN1CCC(Oc2ccc(Nc3nccc(NCC(O)c4ccccc4)n3)cc2Cl)CC1` (stereo not given) was tested, and the inhibition was -3.54%. `CCN(CC)CCCC(C)Nc1c2ccccc2nc2c1ccc1ccccc12` (stereo not given) was tested, and the inhibition was 3.26%. For `C[C@H]1CN(Cc2cccc(-c3cc(CNC(=O)c4cccc(CC5CCN(C)CC5)c4)ccc3F)c2)CCN1C`, the inhibition was 0.27%. Compound `CCc1cn2c3c(cc(C(=O)N[C@@H](Cc4ccccc4)[C@H](O)CNC4CCOCC4)cc13)N(C(C)C)S(=O)(=O)CC2` has an inhibition of 3.8%. With `CC(C)(C)c1ccc(NC(=O)c2ccc(CN3CCCN(Cc4cccc(Cl)c4)CC3)cc2)cc1` the inhibition was 2.95%. `CO/C(=C\C=C\c1cc2cc(Cl)c(Cl)cc2[nH]1)C(=O)NC1CC2CCCC(C1)N2C` (stereo not given) showed an inhibition of 0.66%. Work on `O=C(c1ccc(O)c(-c2cc(Cl)cc(Cl)c2)c1)N1CCCC1` yielded an inhibition of 0.9%. For `Cc1ccc(S(=O)(=O)NC2CCN(c3ccnc4cc(Cl)ccc34)C2)cc1` (stereo not given), the inhibition was 3.39%. `Cc1ccccc1NC(=S)NC1CCN(CCCCCNC(=O)/C=C/c2ccc(Cl)c(Cl)c2)CC1` showed an inhibition of 4.69%. Work on `N#Cc1cc(C(=O)c2cc(Br)ccc2O)cn(-c2cc(Cl)cc(Cl)c2)c1=O` yielded an inhibition of 0.39%. `CCCCCCCC1CCN(C[C@H](O)c2ccnc3ccc(OC)cc23)CC1` was tested, and the inhibition was 0.96%. `CCn1cnc2c(N3CCCCS3(=O)=O)cc(C(=O)N[C@@H](Cc3ccccc3)[C@H](O)CNC3CCOCC3)cc21` showed an inhibition of 2.96%. `O=C(NCCCCN1CCCC2c3ccc(O)cc3CCC21)c1ccc(-c2ccccc2)cc1` (stereo not given) was tested, and the inhibition was 1.39% and 1.92%. `Cc1ccc(C(=O)Nc2ccc(C)c(OC3CCN(CCC(C)C)C3)c2)cc1` (stereo not given) showed an inhibition of 8.98%. `CS(=O)(=O)c1ccccc1CNC(=O)c1cccc(-c2ccc(-c3nc4cc(C(F)(F)F)ccc4[nH]3)cc2)c1` gave an inhibition of 1.77%. `COc1ccccc1NC(=O)NC1CCN(CCCCCNC(=O)/C=C/c2ccc(Cl)c(Cl)c2)CC1` gave an inhibition of 2.75%. `CCCN(c1ccc(O)c(CN2CCCCC2)c1)c1ccc([N+](=O)[O-])cn1` was tested, and the inhibition was 0.61%. `CC(C)C[C@H](NC(=O)c1cc2ccccc2s1)C(=O)N[C@H]1CCN(Cc2ccc(OC[C@@H]3CCCN3C)c(Cl)c2)C1` was tested, and the inhibition was 10.6%. `CCCCOc1c(CCNCCCCNCCc2cc(OC)c3ccccc3c2OCCCC)cc(OC)c2ccccc12` showed an inhibition of 5.5%. Work on `CN1CCC(C(=O)Nc2cccc(-c3ccc(-c4nc5ccccc5[nH]4)cc3)c2)CC1` yielded an inhibition of 1.25%. For `CN(Cc1cccc(C#N)c1)C1CCN(c2cc(NC(=O)c3cccc(F)c3)ccn2)CC1`, the inhibition was 5.32%. In the case of `Clc1ccc(-c2nc(-c3ccncc3)c[nH]2)cc1Cl`, the inhibition is reported as 0.78%. `O=C(Nc1cc(F)c(F)c(-c2cccnc2)c1)N1CCc2cc(Cl)c(Cl)cc21` showed an inhibition of -1.8%. `CC(=O)Nc1ccc(CN2CCc3ccc(NS(=O)(=O)c4cccc(OCc5ccc(Cl)cc5)c4)cc3CC2)s1` was tested, and the inhibition was -0.08%. `O=C(/C=C/c1ccc(Cl)c(Cl)c1)NCCCCCN1CCC(NC(=S)Nc2ccc(Cl)cc2Cl)CC1` gave an inhibition of 9.09%. For `CC[C@H]1CN2CCc3c([nH]c4ccccc34)[C@@H]2C[C@@H]1CC1c2cc(OC)c(OC)cc2CCN1C` (stereo not given in full), the inhibition was 10%. `O=C(/C=C/c1ccc(Cl)c(Cl)c1)NCCCCCN1CCN(C(=O)Nc2ccc(Cl)c(C(F)(F)F)c2)CC1` gave an inhibition of 0.61%. Compound `Oc1ccc(Cl)cc1CN1CCC2(CCCN(CC3CCC3)C2)C1` (stereo not given) has an inhibition of -0.63%. `O=C1CCCN1CCCNCc1ccc(-c2cccc(-c3nc4cc(F)ccc4[nH]3)c2)cc1` gave an inhibition of -0.8%. For `Cc1[nH]c(C)c(-c2ccc(-c3ccc(OC(F)(F)F)cc3)cc2)c(=O)c1Cl`, the inhibition was 3.77%. Work on `COC(=O)c1ccc(OCC(O)CO)cc1O` (stereo not given) yielded an inhibition of 2.14%. For `COc1ccc2nccc(N3CCC(CCNCc4cc5c(cn4)OCCO5)CC3)c2c1`, the inhibition was 8%. With `CCC(=O)Nc1cc(=O)[nH]c2nc(-c3ccc(Cl)cc3)nn12` the inhibition was -2.09%. With `CCO[C@H]1CN[C@H](C#Cc2cc3c(Nc4ccc(OCc5cccc(F)c5)c(Cl)c4)ncnc3s2)C1` the inhibition was 3.65%. `CN(C)CCOc1ccc(N2CCN(CCCCNC(=O)c3ccc(NC(=O)c4ccc(Cl)cc4)cc3)CC2)cc1` showed an inhibition of 0.36%. With `CCOCCCn1c(=N)c(C(=O)NCc2ccc(OC)cc2)cc2c(=O)n3cccc(C)c3nc21` the inhibition was 5.36%. With `CN(Cc1ccc(-c2ccc(C(F)(F)F)cc2)cc1)C(=O)Cn1c(CCc2cccc(F)c2F)cc(=O)c2ccc(OCCCN3CCCCC3)cc21` the inhibition was 0.66%. `CCC(Cc1ccccc1)c1cc(O)c(Cc2ccc(-c3ccccc3)cc2)c(=O)o1` (stereo not given) was tested, and the inhibition was 2.07%. `Brc1ccc(C=NNc2nc3ccccc3[nH]2)cc1` showed an inhibition of 4.26%.

From ChEMBL document CHEMBL3433997, “St. Jude Leishmania screening dataset” (2016)
